{"source": "the supplement of paper PMC8387472", "note": "± gives the standard deviation of the averaged measurements."}
{"tested_on": "mESC LDLR-Dup GFP reporter (SpCas9 MH-deletion repair)", "assay": "fraction of GFP+ cells relative to DMSO control (fold change); higher = more MH-deletion repair to in-frame LDLR (or more editing)", "details": "2 µM; 7 days post-transfection"}
{"molecule": "O=C(Nc1ccccc1)c1cc([N+](=O)[O-])ccc1Cl", "fraction of GFP+ cells": "1.96 ± 0.34"}
{"molecule": "COc1c2ccoc2cc2oc(=O)ccc12", "note": "[Bergapten]", "fraction of GFP+ cells": "0.969 ± 0.32"}
{"molecule": "NS(=O)(=O)C#Cc1ccccc1", "fraction of GFP+ cells": "1.11 ± 0.052"}
{"molecule": "CN1CCc2c(c3ccccc3n2Cc2ccc(C(=O)NO)cc2)C1", "note": "[Tubastatin A]", "fraction of GFP+ cells": "0.802 ± 0.093"}
{"molecule": "CCn1cc(C(=O)O)c(=O)c2cc(F)c(N3CCNCC3)cc21", "note": "[Norfloxacin]", "fraction of GFP+ cells": "1.01 ± 0.13"}
